As usually defined, the AC50 is the concentration at which the activity in the assay is half-maximal.

This test concerns the target Peroxisome proliferator-activated receptor gamma (Homo sapiens) (UniProt P37231). Nature of the test: ERF_TW_NR_hPPARG: Eurofins (ERF) Nuclear Receptor (NR) Radioligand Binding LeadHunter Assay for human Peroxisome Proliferator-activated Receptor gamma (PPARg) Agonism, conducted at Taiwan lab site. The method, then:
ERF_TW_NR_hPPARG is a biochemical, single-readout assay that uses extracted gene-proteins in a cell-free assay. Measurements were taken 24 hour after chemical dosing in a 96-well plate. See PPARgamma Human NHR Binding (Agonist Radioligand) Assay, Panlabs.ERF_TW_NR_hPPARG is an assay component calculated from the ERF_TW_NR_hPPARG assay. It is designed to measure radioligand binding using a type of binding reporter as detected by scintillation counting with radiometry technology.Data from the assay component ERF_TW_NR_hPPARG was analyzed at the assay endpoint, ERF_TW_NR_hPPARG, in the positive analysis fitting direction relative to DMSO as the negative control and baseline of activity. Using a type of binding receptor, gain-of-signal activity can be used to understand changes in binding receptor as they relate to gene PPARG.To generalize the intended target to other relatable targets, this assay endpoint is annotated to the nuclear receptor intended target family, where the subfamily is non-steroidal.
Human recombinant PPARgamma-LBD expressed in insect cells are used in modified Tris-HCl buffer pH 7.2. A 0.03 ug aliquot is incubated with 5 nM [3H]Rosiglitazone and 1 ug anti-GST antibody for 24 hours at 4C. Non-specific binding is estimated in the presence of 10 uM rosiglitazone. Receptors are counted to determine [3H]Rosiglitazone specifically bound. […]

The source made the active and inactive calls. How the source made its calls: active means hit-call score of the fitted dose curve at least 0.9, where 1 is the maximum; inactive means score below 0.9.

Sequence of Peroxisome proliferator-activated receptor gamma (Homo sapiens) (P37231 whole entry, looked up): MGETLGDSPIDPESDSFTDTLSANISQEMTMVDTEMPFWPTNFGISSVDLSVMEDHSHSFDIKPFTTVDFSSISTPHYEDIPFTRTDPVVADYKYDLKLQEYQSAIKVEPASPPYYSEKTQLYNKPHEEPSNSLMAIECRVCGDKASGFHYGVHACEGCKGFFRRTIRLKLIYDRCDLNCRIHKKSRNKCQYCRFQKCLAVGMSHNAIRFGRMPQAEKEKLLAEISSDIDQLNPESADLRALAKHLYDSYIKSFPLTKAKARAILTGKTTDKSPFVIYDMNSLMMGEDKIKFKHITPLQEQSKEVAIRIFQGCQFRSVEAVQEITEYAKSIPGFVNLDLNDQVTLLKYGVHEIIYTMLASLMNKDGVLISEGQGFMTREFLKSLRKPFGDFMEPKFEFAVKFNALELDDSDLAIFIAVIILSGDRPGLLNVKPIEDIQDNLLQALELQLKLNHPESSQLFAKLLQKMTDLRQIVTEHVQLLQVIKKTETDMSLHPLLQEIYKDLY

For the compound `COC(=O)C(F)(F)C(F)(F)OC(F)(C(F)(F)F)C(F)(F)OC(F)=C(F)F` (configuration not stated), the AC50 is 3.72 µM (active).
For `O=C(O)C(F)(F)C(F)(F)C(F)(F)C(F)(F)C(F)(F)C(F)(F)C(F)(F)C(F)(F)F` the value was 18.6 µM (active).
